# PubChem BioAssay (EPA / NIEHS)
# Calls of active or inactive are those of the source. Rule for the calls: active = hit-call score of the fitted dose curve at least 0.9, where 1 is the maximum; inactive = score below 0.9.
# Key:
# [1] = read-out: Interferon-gamma inducible Protein 10 (IP10), CXCL10 (gene 3627); assay: BSK_hDFCGF_IP10: BioMAP Diversity Plus: hDFCGF Assay for Interferon-gamma inducible Protein 10 (IP10) Biomarker Activity (AID 2283053); conditions: primary human foreskin fibroblasts; actives raise or lower the signal
# Method in brief: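 ELISA quantification of IP-10 after a 24 h chemical exposure of human dermal foreskin fibroblast primary cultures. Both increases and decreases versus DMSO fitted.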
# [2] = read-out: Urokinase-type plasminogen activator receptor (uPAR), PLAUR (gene 5329); assay: BSK_CASM3C_uPAR: BioMAP Diversity Plus: CASM3C Assay for Urokinase-type plasminogen activator receptor (uPAR) Biomarker Activity (AID 2283054); conditions: primary human coronary artery smooth muscle cells; actives raise or lower the signal;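 note: cell-surface uPAR protein level quantified by ELISA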
# [3] = read-out: Vascular cell adhesion molecule 1 (VCAM1), VCAM1 (gene 7412); assay: BSK_CASM3C_VCAM1: BioMAP Diversity Plus: CASM3C Assay for Vascular cell adhesion molecule 1 (VCAM1) Biomarker Activity (AID 2283055); conditions: primary human coronary artery smooth muscle cells; actives raise or lower the signal;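 note: VCAM-1 protein level quantified by ELISA on the cells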
# [4] = read-out: Epidermal growth factor receptor (EGFR), EGFR (gene 1956); assay: BSK_hDFCGF_EGFR: BioMAP Diversity Plus: hDFCGF Assay for Epidermal growth factor receptor (EGFR) Biomarker Activity (AID 2283057); conditions: primary human foreskin fibroblasts; actives raise or lower the signal
# Method in brief: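 EGFR levels by ELISA in human dermal fibroblast cultures, 24 h post-treatment, fitted bidirectionally versus DMSO. Parallel wells stained with sulforhodamine B to detect overt cytotoxicity.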
# [5] = read-out: Interleukin-8 (IL8), CXCL8 (gene 3576); assay: BSK_hDFCGF_IL8: BioMAP Diversity Plus: hDFCGF Assay for Interleukin-8 (IL8) Biomarker Activity (AID 2283058); conditions: primary human foreskin fibroblasts; actives raise or lower the signal
# Method in brief: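 Primary human foreskin fibroblasts (hDFCGF system) dosed with chemical; IL-8 measured by ELISA 24 hours later. Bidirectional curve fitting relative to DMSO baseline; cytotoxicity tracked in parallel cultures by SRB total protein staining.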
# [6] = BSK_hDFCGF_Proliferation: Cell Proliferation Assessment in the BioMAP Diversity Plus: hDFCGF Assay (AID 2283059); conditions: primary human foreskin fibroblasts;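 note: curves fitted for both rise and fall of signal versus DMSO baseline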
# Method in brief: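 This proliferation readout used SRB total-protein staining of human foreskin fibroblasts […], normalized to DMSO with bidirectional curve fitting.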
# [7] = read-out: Macrophage colony-stimulating factor (MCSF), CSF1 (gene 1435); assay: BSK_hDFCGF_MCSF: BioMAP Diversity Plus: hDFCGF Assay for Macrophage colony-stimulating factor (MCSF) Biomarker Activity (AID 2283060); conditions: primary human foreskin fibroblasts; actives raise or lower the signal
# Method in brief: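 Human foreskin fibroblast primary cultures; M-CSF measured by ELISA 24 hours after chemical dosing. Bidirectional fitting relative to DMSO, with overt cytotoxicity tracked by parallel SRB total-protein staining (0.1% SRB, 10% TCA fixation, 560 nm).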
# [8] = BSK_hDFCGF_SRB: Viability Assessment in the BioMAP Diversity Plus: hDFCGF Assay (AID 2283061); conditions: primary human foreskin fibroblasts;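 note: cells exposed to compound for 24 h before the read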
# Method in brief: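 Human foreskin fibroblasts in 96-well plates were treated 24 h. Total protein was measured by 0.1% SRB staining after 10% TCA fixation, read at 560 nm. Data were fitted bidirectionally against DMSO.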
# [9] = read-out: TIMP metallopeptidase inhibitor 1 (TIMP1), TIMP1 (gene 7076); assay: BSK_hDFCGF_TIMP1: BioMAP Diversity Plus: hDFCGF Assay for TIMP metallopeptidase inhibitor 1 (TIMP1) Biomarker Activity (AID 2283062); conditions: primary human foreskin fibroblasts; actives raise or lower the signal
# Method in brief: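 Human foreskin fibroblast primary cultures dosed for 24 h; secreted/surface TIMP-1 quantified by ELISA. Bidirectional curve fitting against DMSO baseline; cytotoxicity tracked in parallel cultures by SRB total-protein staining.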
# [10] = read-out: Monokine induced gamma interferon (MIG), CXCL9 (gene 4283); assay: BSK_hDFCGF_MIG: BioMAP Diversity Plus: hDFCGF Assay for Monokine induced gamma interferon (MIG) Biomarker Activity (AID 2283063); conditions: primary human foreskin fibroblasts; actives raise or lower the signal
# Method in brief: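 MIG/CXCL9 measured by ELISA 24 h after dosing primary human skin fibroblasts. Activity fitted in both directions against DMSO controls. Cytotoxicity was checked in parallel cultures by SRB staining read at 560 nm.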
# [11] = read-out: Matrix Metallopeptidase 1 (MMP1), MMP1 (gene 4312); assay: BSK_hDFCGF_MMP1: BioMAP Diversity Plus: hDFCGF Assay for Matrix Metallopeptidase 1 (MMP1) Biomarker Activity (AID 2283064); conditions: primary human foreskin fibroblasts; actives raise or lower the signal
# Method in brief: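 ELISA read-out of MMP1 from human foreskin fibroblasts (primary skin cells), 24 h post-dose. Gain or loss of signal was fitted bidirectionally versus DMSO negative control; cytotoxicity was checked by SRB in parallel cultures.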
# [12] = read-out: Vascular cell adhesion molecule 1 (VCAM1), VCAM1 (gene 7412); assay: BSK_hDFCGF_VCAM1: BioMAP Diversity Plus: hDFCGF Assay for Vascular cell adhesion molecule 1 (VCAM1) Biomarker Activity (AID 2283065); conditions: primary human foreskin fibroblasts; actives raise or lower the signal
# Method in brief: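 Human foreskin fibroblast primary cells dosed with chemical, VCAM-1 measured by ELISA at 24 h. Bidirectional curve fitting relative to DMSO as negative control/baseline.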
# [13] = read-out: Plasminogen activator inhibitor-1 (PAI1), SERPINE1 (gene 5054); assay: BSK_hDFCGF_PAI1: BioMAP Diversity Plus: hDFCGF Assay for Plasminogen activator inhibitor-1 (PAI1) Biomarker Activity (AID 2283066); conditions: primary human foreskin fibroblasts; actives raise or lower the signal
# Method in brief: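 PAI-1 levels in human dermal foreskin fibroblasts were quantified by ELISA 24 h after dosing, with gain or loss analysed against DMSO. Overt cytotoxicity was checked by sulforhodamine B total-protein staining in parallel cultures.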
# [14] = read-out: Intercellular Adhesion Molecule 1 (ICAM1), ICAM1 (gene 3383); assay: BSK_KF3CT_ICAM1: BioMAP Diversity Plus: KF3CT Assay for Intercellular Adhesion Molecule 1 (ICAM1) Biomarker Activity (AID 2283067); conditions: primary human keratinocytes with fibroblasts; actives raise or lower the signal
# Method in brief: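 Human keratinocyte–foreskin fibroblast co-culture was treated for 24 h. Cell-surface ICAM-1 was quantified by ELISA, fitted bidirectionally relative to DMSO. Cytotoxicity was checked in parallel cultures by SRB total-protein staining.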
# [15] = read-out: Interferon-gamma inducible Protein 10 (IP10), CXCL10 (gene 3627); assay: BSK_KF3CT_IP10: BioMAP Diversity Plus: KF3CT Assay for Interferon-gamma inducible Protein 10 (IP10) Biomarker Activity (AID 2283068); conditions: primary human keratinocytes with fibroblasts; actives raise or lower the signal
# Method in brief: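 Signal is secreted/surface IP-10 by ELISA in a human primary skin co-culture of keratinocytes and foreskin fibroblasts, taken 24 h post-dosing; DMSO served as negative control.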
# [16] = BSK_KF3CT_SRB: Viability Assessment in the BioMAP Diversity Plus: KF3CT Assay (AID 2283069); conditions: primary human keratinocytes with fibroblasts;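 note: read 24 h after compound addition; fitted for both signal gain and loss against DMSO baseline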
# Method in brief: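 SRB read-out at 560 nm (0.1% stain, TCA-fixed cells) gauges overt cytotoxicity in a human skin keratinocyte–fibroblast co-culture 24 h post-dosing. Signal change was fitted bidirectionally relative to DMSO control.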
# [17] = read-out: Interleukin-1 alpha (IL1a), IL1A (gene 3552); assay: BSK_KF3CT_IL1a: BioMAP Diversity Plus: KF3CT Assay for Interleukin-1 alpha (IL1a) Biomarker Activity (AID 2283070); conditions: primary human keratinocytes with fibroblasts; actives raise or lower the signal
# Method in brief: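 Primary skin co-culture (keratinocytes, foreskin fibroblasts), 24 h exposure; ELISA for IL-1a; bidirectional curve fit vs DMSO.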
# [18] = read-out: Transforming growth factor beta 1 (TGFb1), TGFB1 (gene 7040); assay: BSK_KF3CT_TGFb1: BioMAP Diversity Plus: KF3CT Assay for Transforming growth factor beta 1 (TGFb1) Biomarker Activity (AID 2283072); conditions: primary human keratinocytes with fibroblasts; actives raise or lower the signal
# Method in brief: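 ELISA quantifies TGF-b1 at 24 h post-dose in a primary human skin co-culture of keratinocytes and fibroblasts, with gain or loss judged against DMSO. Parallel SRB total-protein staining flags overt cytotoxicity.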
# [19] = read-out: Collagen III, COL3A1 (gene 1281); assay: BSK_hDFCGF_CollagenIII: BioMAP Diversity Plus: hDFCGF Assay for Collagen III Biomarker Activity (AID 2283056); conditions: primary human foreskin fibroblasts; actives raise or lower the signal
# Method in brief: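 Human foreskin fibroblast primary cultures sampled 24 h after dosing; Collagen III quantified by ELISA. Signal fitted bidirectionally against DMSO baseline.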
# [20] = read-out: TIMP metallopeptidase inhibitor 2 (TIMP2), TIMP2 (gene 7077); assay: BSK_KF3CT_TIMP2: BioMAP Diversity Plus: KF3CT Assay for TIMP metallopeptidase inhibitor 2 (TIMP2) Biomarker Activity (AID 2283071); conditions: primary human keratinocytes with fibroblasts; actives raise or lower the signal
# Method in brief: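 TIMP-2 measured by ELISA at 24 h in human keratinocyte/fibroblast primary co-cultures exposed to chemicals. Both increases and decreases were fitted against DMSO. Parallel cultures were stained with SRB for total protein as an overt-cytotoxicity check.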
structure (smiles),measurement,setting,value
CCCc1ccccc1,outcome,[1],inactive
same,outcome,[2],inactive
same,outcome,[3],inactive
same,outcome,[4],inactive
same,outcome,[5],inactive
same,outcome,[6],inactive
same,outcome,[7],inactive
same,outcome,[8],inactive
same,outcome,[9],inactive
same,outcome,[10],inactive
same,outcome,[11],inactive
same,outcome,[12],inactive
same,outcome,[13],inactive
same,outcome,[14],inactive
same,outcome,[15],inactive
same,outcome,[16],inactive
same,outcome,[17],inactive
same,outcome,[18],inactive
c1ccc2c(c1)-c1cccc3c1c-2cc1ccccc13,outcome,[1],inactive
same,outcome,[2],inactive
same,outcome,[3],inactive
same,outcome,[19],inactive
same,outcome,[4],inactive
same,outcome,[5],inactive
same,outcome,[6],inactive
same,outcome,[7],inactive
same,outcome,[8],inactive
same,outcome,[10],inactive
same,AC50,[11],6.72 µM (active)
same,outcome,[12],inactive
same,outcome,[13],inactive
same,outcome,[14],inactive
same,outcome,[15],inactive
same,outcome,[16],inactive
same,outcome,[17],inactive
same,outcome,[20],inactive
same,outcome,[18],inactive
COS(C)(=O)=O,outcome,[1],inactive
same,outcome,[2],inactive
same,outcome,[3],inactive
same,outcome,[19],inactive
same,outcome,[4],inactive
same,outcome,[5],inactive
same,outcome,[6],inactive
same,outcome,[7],inactive
same,outcome,[8],inactive
same,outcome,[10],inactive
same,outcome,[12],inactive
same,outcome,[13],inactive
same,outcome,[14],inactive
same,outcome,[15],inactive
same,outcome,[16],inactive
same,outcome,[17],inactive
same,outcome,[18],inactive
O=C(O)c1ccc2c(c1)nc(C(=O)NC1CCN(C3CC3)CC1)n2Cc1cc(-c2ccc(Cl)s2)on1,outcome,[1],inactive
same,outcome,[2],inactive
same,outcome,[3],inactive
same,outcome,[19],inactive
same,outcome,[4],inactive
same,outcome,[5],inactive
same,outcome,[6],inactive
same,outcome,[7],inactive
same,outcome,[8],inactive
same,outcome,[10],inactive
same,outcome,[11],inactive
same,outcome,[12],inactive
same,outcome,[13],inactive
same,outcome,[14],inactive
same,outcome,[15],inactive
same,outcome,[16],inactive
same,outcome,[17],inactive
same,outcome,[20],inactive
same,outcome,[18],inactive
OC(CCl)CCl,outcome,[1],inactive
same,outcome,[2],inactive
same,outcome,[3],inactive
same,outcome,[4],inactive
same,outcome,[5],inactive
same,outcome,[6],inactive
same,outcome,[7],inactive
same,outcome,[8],inactive
same,outcome,[9],inactive
same,outcome,[10],inactive
same,outcome,[11],inactive
same,outcome,[12],inactive
same,outcome,[13],inactive
same,outcome,[14],inactive
same,outcome,[15],inactive
same,outcome,[16],inactive
same,outcome,[17],inactive
same,outcome,[18],inactive
CC(=O)c1ccccc1,outcome,[1],inactive
same,outcome,[2],inactive
same,outcome,[3],inactive
same,outcome,[19],inactive
same,outcome,[4],inactive
same,outcome,[5],inactive
same,outcome,[6],inactive
same,outcome,[7],inactive
same,outcome,[8],inactive
same,outcome,[10],inactive
same,outcome,[12],inactive
same,outcome,[13],inactive
same,outcome,[14],inactive
same,outcome,[15],inactive
same,outcome,[16],inactive
same,outcome,[17],inactive
same,outcome,[18],inactive
FC(F)=C(F)C(F)(F)C(F)(F)C(F)(F)C(F)(F)C(F)(F)C(F)(F)F,outcome,[1],inactive
same,outcome,[2],inactive
same,outcome,[3],inactive
same,outcome,[19],inactive
same,outcome,[4],inactive
same,outcome,[5],inactive
same,outcome,[6],inactive
same,outcome,[7],inactive
same,outcome,[8],inactive
same,outcome,[10],inactive
same,outcome,[11],inactive
same,outcome,[12],inactive
same,outcome,[13],inactive
same,outcome,[14],inactive
same,outcome,[15],inactive
same,outcome,[16],inactive
same,outcome,[17],inactive
same,outcome,[20],inactive
